Read-out in assay [1]: Tissue Factor, F3 (gene 2152)
The assay is described as follows: BSK_LPS_TissueFactor: BioMAP Diversity Plus: LPS Assay for Tissue Factor Biomarker Activity (AID 2283084). The following applies: primary human HUVEC with PBMC; actives raise or lower the signal. The procedure, abridged: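 In this co-culture system of umbilical vein endothelium with PBMC, stimulated with LPS, cell-surface CD142 is detected by ELISA at 24 h. Endpoint values derive from bidirectional fitting, DMSO serving as baseline.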

Read-out in assay [2]: CD38, CD38 (gene 952)
The experiment in a line: BSK_SAg_CD38: BioMAP Diversity Plus: SAg Assay for CD38 Biomarker Activity (AID 2283087). To be noted: primary human HUVEC with PBMC; actives raise or lower the signal. In a few lines: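 CD38 quantified by ELISA (fluorescence) in a superantigen-activated endothelial cell–PBMC co-culture at 24 h post-dose. Activity fitted in both directions relative to DMSO; parallel SRB and Alamar Blue cytotoxicity read-outs.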

Read-out in assay [3]: CD40, CD40 (gene 958)
The experiment in a line: BSK_SAg_CD40: BioMAP Diversity Plus: SAg Assay for CD40 Biomarker Activity (AID 2283088). To be noted: primary human HUVEC with PBMC; actives raise or lower the signal. In a few lines:
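Fluorescence ELISA read-out of CD40 from umbilical vein endothelium plus peripheral blood mononuclear cells, sampled 24 h after dosing. Values come from bidirectional curve fitting with DMSO as baseline.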

Read-out in assay [4]: CD69, CD69 (gene 969)
The experiment in a line: BSK_SAg_CD69: BioMAP Diversity Plus: SAg Assay for CD69 Biomarker Activity (AID 2283089).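 As to AC50: cell surface CD69 protein quantified by ELISA with fluorescence detection.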 The following applies: primary human HUVEC with PBMC; actives raise or lower the signal. In a few lines:
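HUVEC co-cultured with PBMC were dosed with chemical, and CD69 was measured by ELISA with fluorescence read-out 24 h later. Bidirectional curve fitting used DMSO as negative control and activity baseline.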

Read-out in assay [5]: E-selectin (Homo sapiens) (UniProt P16581)
The experiment in a line: BSK_SAg_Eselectin: BioMAP Diversity Plus: SAg Assay for Eselectin Biomarker Activity (AID 2283091). The following applies: primary human HUVEC with PBMC; actives raise or lower the signal. The procedure, abridged:
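Primary human endothelial cells and peripheral blood mononuclear cells were co-cultured and exposed to chemical for 24 hours. E-selectin levels were then quantified by ELISA, with bidirectional curve fitting normalised to DMSO controls.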

Assay [6] is described as follows: BSK_SAg_PBMCCytotoxicity: PBMC Cytotoxicity Assessment in the BioMAP Diversity Plus: SAg Assay (AID 2283093).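 Also: PBMC viability measured as Alamar Blue reduction fluorescence at 546/580 nm; fitted both ways against DMSO so a hit may be loss or gain of signal.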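 As to AC50: PBMC superantigen activated with SEB plus TSST-1 one hour after compound addition.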 To be noted: primary human HUVEC with PBMC. The procedure, abridged: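 Alamar Blue reduction (6 h, ex/em 546/580 nm) read after 90 h culture of PBMC pre-dosed 1 h then stimulated with SEB plus TSST-1, 20 ng/mL each. Gain or loss of signal fitted relative to DMSO.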

Read-out in assay [7]: Interleukin-8 (IL8), CXCL8 (gene 3576)
The assay is described as follows: BSK_SAg_IL8: BioMAP Diversity Plus: SAg Assay for Interleukin-8 (IL8) Biomarker Activity (AID 2283094). To be noted: primary human HUVEC with PBMC; actives raise or lower the signal. In a few lines:
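ELISA readout of IL-8 from a superantigen-activated endothelial/PBMC primary human co-culture, taken 24 h post-dosing and fitted in both directions against DMSO; parallel SRB total-protein staining flags overt cytotoxicity.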

A short description of assay [8]: BSK_SAg_Proliferation: Cell Proliferation Assessment in the BioMAP Diversity Plus: SAg Assay (AID 2283095).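 Also: relative cell number as total protein by SRB absorbance in sub-confluent culture.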 The following applies: primary human HUVEC with PBMC. The procedure, abridged: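 Relative cell number in the endothelial cell/PBMC co-culture was quantified at 96 h by SRB staining (0.1% SRB, 10% TCA fixation, read at 560 nm). Curves were fitted in both directions relative to DMSO baseline.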

A short description of assay [9]: BSK_SAg_SRB: Viability Assessment in the BioMAP Diversity Plus: SAg Assay (AID 2283096).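 Also: cells read one day after compound addition; hits may be either gain or loss of signal compared with DMSO.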 To be noted: primary human HUVEC with PBMC. In a few lines:
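SRB absorbance at 560 nm served as the viability read-out. Cells (HUVEC plus peripheral blood mononuclear cells) were TCA-fixed and stained 24 h post-dosing; activity fitted in both directions against DMSO controls.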

The source holds several records for some structures; these can differ, active in one and inactive in another. Calls of active or inactive are those of the source. The calls were made as follows: active = hit-call score of the fitted dose curve at least 0.9, where 1 is the maximum; inactive = score below 0.9.

In PubChem BioAssay (EPA / NIEHS) one finds outcome and AC50 data, which are given here for ten molecules.

What is called AC50 is the concentration at which the activity in the assay is half-maximal.

Sequence of E-selectin (Homo sapiens) (P16581 whole entry, looked up): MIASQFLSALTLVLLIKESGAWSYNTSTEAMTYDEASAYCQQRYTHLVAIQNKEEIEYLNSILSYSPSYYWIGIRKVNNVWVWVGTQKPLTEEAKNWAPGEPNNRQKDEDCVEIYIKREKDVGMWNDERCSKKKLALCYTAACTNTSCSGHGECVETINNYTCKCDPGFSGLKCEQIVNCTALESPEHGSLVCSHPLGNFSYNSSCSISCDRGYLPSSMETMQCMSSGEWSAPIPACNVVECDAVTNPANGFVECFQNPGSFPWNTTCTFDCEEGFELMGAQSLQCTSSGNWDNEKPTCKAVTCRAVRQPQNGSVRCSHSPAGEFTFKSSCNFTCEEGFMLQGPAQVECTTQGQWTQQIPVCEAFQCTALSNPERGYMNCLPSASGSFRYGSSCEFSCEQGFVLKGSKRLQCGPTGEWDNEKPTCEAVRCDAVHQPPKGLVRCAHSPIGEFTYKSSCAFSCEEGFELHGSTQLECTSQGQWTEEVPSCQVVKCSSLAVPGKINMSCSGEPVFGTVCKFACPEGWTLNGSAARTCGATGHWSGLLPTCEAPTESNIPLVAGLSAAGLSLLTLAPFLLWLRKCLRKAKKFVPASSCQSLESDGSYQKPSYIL

In the case of `O=C(c1ccc(O)cc1)c1ccc(O)cc1O`, the result in assay [1], in [2], in assay [3], in [4], in assay [5] and in [6] was inactive. Also, the outcome in [7], in assay [8] and in [9] was inactive. The AC50 was 20 µM (active) in assay [2] and 14.2 µM (active) in assay [8].
Turning to `CC(C)C(=O)C(C)C`, the result in assay [1], in assay [2], in [3], in assay [4], in assay [5] and in [6] was inactive. Moreover, the result in assay [7], in assay [8] and in [9] was inactive.
As for `CCO[Si](CCCN=C=O)(OCC)OCC`, the result in assay [1], in [2], in assay [3], in assay [4], in assay [5] and in assay [6] was inactive. In addition, the result in assay [7], in assay [8] and in assay [9] was inactive.
With `c1ccc(-c2ccccn2)nc1`, the outcome in assay [1], in [2], in assay [3], in assay [4], in [5] and in [6] was inactive. The result in [7], in [8] and in assay [9] was inactive.
For `CCCCNc1ccc(NCCCC)c2c1C(=O)c1ccccc1C2=O`, the result in assay [1], in assay [2], in assay [3], in [4], in assay [5] and in [6] was inactive. Moreover, the outcome in assay [7], in [8] and in [9] was inactive.
As for `CCO[Si](C)(OCC)OCC`, the result in assay [1], in assay [2], in assay [3], in assay [4], in assay [5] and in assay [6] was inactive. Moreover, the result in assay [7], in [8] and in [9] was inactive.
Consider `CC1OC1C1CCC2(C)OC2C1` (configuration not stated), for which the outcome in [1], in assay [2], in [3], in assay [4], in [5] and in [6] was inactive. For the same molecule, the outcome in assay [7], in assay [8] and in assay [9] was inactive.
For `O=C(Nc1ccccc1SSc1ccccc1NC(=O)c1ccccc1)c1ccccc1`, the outcome in assay [1], in assay [5] and in assay [9] was inactive. Moreover, the concentration at half-maximal activity (AC50) was 5.21 µM (active) in assay [2]; 8.91 µM (active) in [3]; 2.01 µM (active) in assay [4]; 2.78 µM (active) in assay [6]; 6.04 µM (active) in assay [7]; 3.19 µM (active) in assay [8].
Take `CO[Si](OC)(OC)c1ccccc1`: the result in assay [1], in [2], in assay [3], in assay [4], in assay [5] and in assay [6] was inactive. The outcome in assay [7], in [8] and in assay [9] was inactive.
With `O=C(Cl)c1cc(C(=O)Cl)cc(C(=O)Cl)c1`, the AC50 is 33 µM (active) in assay [1]; 28.9 µM (active) in assay [2]; 30.3 µM (active) in assay [3]; 31.9 µM (active) in assay [4]; 36.6 µM (active) in [5]; 12.6 µM (active) in assay [6]. The AC50 in [7] is 20 µM (active); in assay [8], 12.7 µM (active); in [9] it was 30.7 µM (active).
